The values below come from PubChem BioAssay (NCATS).

SMILES strings stand for the structures. Records with an inconclusive call do not appear. Calls of active or inactive are those of the source. Calls come from the whole dose curve.

Chain of Thyroid hormone receptor beta (Homo sapiens) (P10828 whole entry, looked up): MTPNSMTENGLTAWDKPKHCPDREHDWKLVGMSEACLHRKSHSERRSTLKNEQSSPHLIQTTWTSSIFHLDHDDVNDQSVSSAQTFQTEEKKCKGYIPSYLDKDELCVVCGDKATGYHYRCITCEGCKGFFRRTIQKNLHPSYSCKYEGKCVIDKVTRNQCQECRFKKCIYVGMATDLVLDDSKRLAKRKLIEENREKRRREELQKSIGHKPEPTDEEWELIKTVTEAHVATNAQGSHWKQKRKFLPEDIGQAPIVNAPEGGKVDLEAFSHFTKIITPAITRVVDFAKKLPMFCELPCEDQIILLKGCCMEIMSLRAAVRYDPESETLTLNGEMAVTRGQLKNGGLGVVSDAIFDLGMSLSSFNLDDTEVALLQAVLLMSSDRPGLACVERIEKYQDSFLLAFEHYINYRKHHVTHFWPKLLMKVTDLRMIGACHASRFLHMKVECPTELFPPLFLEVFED

One experiment deals with Retinoic acid receptor RXR-alpha (Homo sapiens) (UniProt P19793). Briefly: qHTS assay for small molecule agonists of retinoid X receptor alpha signaling (AID 588544).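 For activation: 0% = DMSO basal wells and 100% = reference agonist.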 Note: potency is the fitted concentration of half-maximal effect. The following applies: HEK293T RXRa-UAS-bla, beta-lactamase reporter, 18 h; series mostly up to 76.7 µM; activation: at the top concentration. For orientation: qHTS replaces the single test concentration by a dilution series.
Chain of Retinoic acid receptor RXR-alpha (Homo sapiens) (P19793 whole entry, looked up): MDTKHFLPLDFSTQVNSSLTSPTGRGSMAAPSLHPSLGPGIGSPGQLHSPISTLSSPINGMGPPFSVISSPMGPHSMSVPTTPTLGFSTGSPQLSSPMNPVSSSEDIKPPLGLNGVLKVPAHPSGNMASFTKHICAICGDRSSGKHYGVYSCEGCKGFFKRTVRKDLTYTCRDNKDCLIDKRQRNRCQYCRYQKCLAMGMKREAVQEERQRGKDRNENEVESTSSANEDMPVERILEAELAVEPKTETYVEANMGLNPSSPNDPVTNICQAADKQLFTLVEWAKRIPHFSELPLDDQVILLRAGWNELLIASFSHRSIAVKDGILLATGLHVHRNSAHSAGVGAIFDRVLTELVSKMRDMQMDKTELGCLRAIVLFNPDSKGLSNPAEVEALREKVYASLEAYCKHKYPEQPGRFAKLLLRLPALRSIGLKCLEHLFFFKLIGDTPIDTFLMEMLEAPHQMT
Turning to `O=S(=O)(c1ccc(O)cc1)c1ccc(O)cc1`, the “activation” value was 19.1% (inactive). `COc1ccc(O)c(C(C)(C)C)c1`: the “activation” value was 14.6% (inactive).

As to `Cc1ccccc1C(=O)Nc1cccc(OC(C)C)c1`, the “activation” value was 12.3% (inactive). Same read-out and setting: the result for `CN(C)P(=O)(N(C)C)N(C)C` reads -2.6% (inactive); that for `O=c1[nH]c2ccccc2c(=O)o1`, 3.36% (inactive). For the compound `COc1ccc(C(O)(c2cncnc2)C2CC2)cc1` (stereo not drawn), the “activation” value is 8.17% (inactive). In the case of `CN(C)c1nc(=O)n(C2CCCCC2)c(=O)n1C`, the “activation” value was -9.8% (inactive).

Consider `COC(=O)c1ccccc1CS(=O)(=O)NC(=O)Nc1nc(OC)cc(OC)n1`, for which the “activation” value is -4.05% (inactive). The same measure, in the same setting: the result for `CCC[CH2][Sn]([CH2]CCC)([O]C(C)=O)[O]C(C)=O` reads -12.5% (inactive); that for `CCCCN(CC)C(=O)SCCC`, 8.66% (inactive); that for `CCOP(=O)(NC(C)C)Oc1ccc(S(C)=O)c(C)c1` (stereo not drawn), 0.0987% (inactive). On the same count and under the same terms, then `CCOP(=O)(O)C(N)=O`, with 15.7% (inactive); and `COC(=O)c1ccccc1S(=O)(=O)NC(=O)N(C)c1nc(C)nc(OC)n1`, with 5.79% (inactive); and `Clc1ccc(C(Cl)(Cl)Cl)cc1`, with 3.32% (inactive). In the case of `CCOC1Oc2ccc(OS(C)(=O)=O)cc2C1(C)C` (stereo not drawn), the “activation” value was -12.6% (inactive). For the compound `Clc1ccc([C@]2(Cn3cncn3)C[C@H](Br)CO2)c(Cl)c1`, the Potency entry was “inactive”.

Regarding `CCNc1nc(NC(C)(C)C)nc(SC)n1`, the “activation” value is 3.19% (inactive). Same read-out and setting: the result for `CCCCC(CC)COC(=O)Cl` (stereo not drawn) reads 3.72% (inactive); that for `CCOP(=S)(OCC)SCC(=O)NC(C)C`, -7.44% (inactive). Consider `C/C(=N\NC(=O)Nc1cc(F)cc(F)c1)c1ncccc1C(=O)O`, for which the Potency result was “inactive”. As for `C=CCC1=C(C)[C@@H](OC(=O)[C@@H]2[C@@H](C=C(C)C)C2(C)C)CC1=O`, the “activation” value is 5.86% (inactive).

With `C=CC(=O)OCCCCCC(C)C`, the Potency was 31.6 µM (active). On to `CCC(C)n1c(=O)[nH]c(C)c(Br)c1=O` (stereo not drawn), for which the “activation” value was -0.905% (inactive).

For `COP(=S)(OC)Oc1ccc([N+](=O)[O-])c(C)c1`, the “activation” value was -8.58% (inactive). The same measure, in the same setting: then `CCN(CC)C(=O)C(C)Oc1cccc2ccccc12` (stereo not drawn), with -6.84% (inactive); and `CCCCC(CC)C(=O)Cl` (stereo not drawn), with 28.1% (inactive). Regarding `CC(Oc1cc(Cl)c(Cl)cc1Cl)C(=O)O` (stereo not drawn), the “activation” value was 16.3% (inactive). For `Cc1c(F)c(F)c(COC(=O)C2C(/C=C(\Cl)C(F)(F)F)C2(C)C)c(F)c1F` (stereo not drawn), the “activation” value is 5.66% (inactive). Consider `Nc1ccc([N+](=O)[O-])cc1Cl`, for which the “activation” value is -7.76% (inactive).

In the case of `CNC(=O)Oc1ccc(N(C)C)c(C)c1`, the “activation” value is 9.77% (inactive).

A further experiment has as its target Thyroid hormone receptor beta (Homo sapiens) (UniProt P10828). Briefly: qHTS assay for small molecule agonists of thyroid hormone receptor beta signaling (AID 588545). The following applies: TR-UAS-bla GripTite HEK 293, beta-lactamase ratio, agonist mode, 18 h; series mostly up to 76.7 µM; activation: at the top concentration. Summed up:
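Agonist activity was read as beta-lactamase CCF4 fluorescence (405 ex, 460/530 em), scaled between DMSO (0%) and 10 nM T3 (100%), then Hill-fitted for EC50 and efficacy. HEK 293 TR-UAS-bla cells in 2% charcoal/dextran FBS medium were exposed 18 h at 37 C.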
`COc1ccc(O)c(C(C)(C)C)c1`: the “activation” value is -7.73% (inactive). Same read-out and setting: then `O=[N+]([O-])c1ccc(Oc2ccc(C(F)(F)F)cc2[N+](=O)[O-])cc1`, with 2.77% (inactive). On the same count and under the same terms, the result for `Cc1ccccc1C(=O)Nc1cccc(OC(C)C)c1` reads -7.18% (inactive); that for `CN(C)P(=O)(N(C)C)N(C)C`, -0.162% (inactive); that for `CCOc1ccc(C(C)(C)COCc2cccc(Oc3ccccc3)c2)cc1`, -11% (inactive).

Regarding `COc1ccc(C(O)(c2cncnc2)C2CC2)cc1` (stereo not drawn), the “activation” value is -6.96% (inactive). Still for that read-out and setting: the result for `CN(C)c1nc(=O)n(C2CCCCC2)c(=O)n1C` reads -4.93% (inactive); that for `C=CC1(C)OC(=O)N(c2cc(Cl)cc(Cl)c2)C1=O` (stereo not drawn), 1.47% (inactive).

Turning to `COC(=O)c1ccccc1CS(=O)(=O)NC(=O)Nc1nc(OC)cc(OC)n1`, the “activation” value was 8.69% (inactive).

`CCC[CH2][Sn]([CH2]CCC)([O]C(C)=O)[O]C(C)=O`: the “activation” value is -3.13% (inactive). With `O=P(O)(O)CCCl`, the “activation” value was -1.83% [at 2.03 mM, percent of T3 response, DMSO as zero] (inactive). On to `CCCCN(CC)C(=O)SCCC`, for which the “activation” value is 2.95% (inactive). Same read-out and setting: then `NS(=O)(=O)C(F)(F)C(F)(F)C(F)(F)C(F)(F)C(F)(F)C(F)(F)C(F)(F)C(F)(F)F`, with 0.303% (inactive).

As for `CCOP(=O)(NC(C)C)Oc1ccc(S(C)=O)c(C)c1` (stereo not drawn), the “activation” value was 3.13% (inactive). On the same count and under the same terms, then `COP(=S)(OC)Oc1nc(Cl)c(Cl)cc1Cl`, with -28.9% (inactive); and `CCOP(=O)(O)C(N)=O`, with -4.4% (inactive); and `COC(=O)c1ccccc1S(=O)(=O)NC(=O)N(C)c1nc(C)nc(OC)n1`, with 10.6% (inactive). On the same count and under the same terms, the result for `Clc1ccc(C(Cl)(Cl)Cl)cc1` reads 0.285% (inactive). In the case of `CCOC1Oc2ccc(OS(C)(=O)=O)cc2C1(C)C` (stereo not drawn), the “activation” value is -0.754% (inactive).

As to `COCc1cnc(C2=NC(C)(C(C)C)C(=O)N2)c(C(=O)O)c1` (stereo not drawn), the “activation” value is -6.59% (inactive).

On to `Clc1ccc([C@]2(Cn3cncn3)C[C@H](Br)CO2)c(Cl)c1`, for which the Potency entry was “inactive”. As for `CCCCC(CC)COC(=O)Cl` (stereo not drawn), the “activation” value was -6.96% (inactive).

On to `CCOP(=S)(OCC)SCC(=O)NC(C)C`, for which the “activation” value was 6.59% (inactive). For the compound `CCOc1nc(NC)nc(NC(=O)NS(=O)(=O)c2ccccc2C(=O)OC)n1`, the “activation” value was -2.86% (inactive).

`C/C(=N\NC(=O)Nc1cc(F)cc(F)c1)c1ncccc1C(=O)O`: the Potency result was “inactive”. With `C=CCC1=C(C)[C@@H](OC(=O)[C@@H]2[C@@H](C=C(C)C)C2(C)C)CC1=O`, the “activation” value was -12.5% (inactive). On the same count and under the same terms, the result for `CCC(C)n1c(=O)[nH]c(C)c(Br)c1=O` (stereo not drawn) reads -0.753% (inactive); that for `COP(=S)(OC)Oc1ccc([N+](=O)[O-])c(C)c1`, -3.3% (inactive); that for `CCN(CC)C(=O)C(C)Oc1cccc2ccccc12` (stereo not drawn), 10.4% (inactive).

On to `CCCCC(CC)C(=O)Cl` (stereo not drawn), for which the “activation” value is -0.366% (inactive). Turning to `Cc1c(F)c(F)c(COC(=O)C2C(/C=C(\Cl)C(F)(F)F)C2(C)C)c(F)c1F` (stereo not drawn), the “activation” value was -5.13% (inactive). On the same count and under the same terms, the result for `Nc1ccc([N+](=O)[O-])cc1Cl` reads -13.3% (inactive); that for `CNC(=O)Oc1ccc(N(C)C)c(C)c1`, -14.3% (inactive).
